Values joined by “and” are separate entries in the source; they are usually repeats but may differ in a detail not shown here. Identical values can stand only once. Results filed as inconclusive are left out. Entries that show only a call come without a potency. The source holds several records for some structures; these can differ, active in one and inactive in another. Active and inactive are the calls of the source. Unless noted, calls come from the whole dose curve; as a rule, active = well fitted curve in the direction sought with a large enough effect in the repeat runs; inconclusive = weak or mixed curves; inactive = no such curve, though single readings can be large; an effect the other way counts as inactive or inconclusive.
Experiments:
[1] = qHTS assay for small molecules that induce genotoxicity in human embryonic kidney cells expressing luciferase-tagged ATAD5 (AID 651632); note: nearly all actives have a fitted effect of over 15% in size; note: potency is the fitted concentration of half-maximal effect
How it was run: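 ATAD5-luc HEK293T, 2,000 cells/well; cpd or DMSO pin-transferred; 16 hr, 37C/5% CO2; Amplite 30 min RT; luminescence.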

[2] = qHTS assay for small molecules that induce genotoxicity in human embryonic kidney cells expressing luciferase-tagged ATAD5 - cell viability (AID 651634; calls by dose curve; note: nearly all actives have a fitted effect of over 25% in size; note: potency is the fitted concentration of half-maximal effect)
How it was run: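 Fluorescence from CellTiter-Fluor, reporting protease activity within live cells, served as the viability read-out. HEK293T cells carrying luciferase-tagged ATAD5 had been treated with compound for 15.5 hr at 37C.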

[3] = qHTS assay for small molecule disruptors of the mitochondrial membrane potential - cell viability (AID 720634; calls by dose curve; note: nearly all actives have a fitted effect of over 20% in size; note: potency is the fitted concentration of half-maximal effect)
How it was run: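 Cells: HepG2, 2,000/well, attached overnight. Compound 1 hr, 37 C/5% CO2. +m-MPI dye, +CellTiter-Glo 30 min RT. Readout: luminescence (ATP).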

[4] = qHTS assay for small molecule disruptors of the mitochondrial membrane potential (AID 720635); note: potency is the fitted concentration of half-maximal effect
How it was run: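 Mitochondrial membrane potential tracked with Mito-MPS dye, red aggregates (ex 540/em 590 nm) against green monomers (ex 490/em 535 nm). Compound treatment 1 hr at 37C, dye 30 min in HepG2.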

[5] = qHTS assay to test for compound auto fluorescence at 590 nm (red) in HepG2 cells (AID 720674)
How it was run: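 We screened compounds on adherent HepG2 cells, incubating them for an hour at 37 C in 5% CO2 before reading emission at 590 nm under 540 nm excitation; values reflect equivalence to Rose Bengal sodium fluorescence.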

[6] = qHTS assay to test for compound auto fluorescence at 535 nm (green) in HepG2 cells (AID 720675)
[7] = qHTS assay to test for compound auto fluorescence at 460 nm (blue) in HEK293 cells (AID 720678)
How it was run: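 HEK293, 2,000 cells/well, 10% dialyzed FBS; attach 4-5 hr 37C; pin compound or DMSO; o/n 37C/5% CO2; fluorescence 405/460 nm; triamterene-equivalent units.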

[8] = qHTS assay to test for compound auto fluorescence at 590 nm (red) in HEK293 cells (AID 720679)
How it was run: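 Intensity at 540nm excitation and 590nm emission is reported as Rose Bengal sodium-equivalent autofluorescence. Measurements followed overnight exposure (37C, 5% CO2) of HEK293 cells, 2,000 per well, to 23 nL compound.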

[9] = qHTS assay for small molecule agonists of the p53 signaling pathway - cell viability (AID 651633; calls by dose curve; note: nearly all actives have a fitted effect of over 30% in size; note: potency is the fitted concentration of half-maximal effect)
How it was run: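 Viability counter-read: CellTiter-Glo luminescence (30 min, room temperature) in the same p53RE-bla plates. These plates had been exposed to compounds for 16 h at 37 C.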

SMILES | Potency [1] | Potency [2] | Potency [3] | Potency [4] | Potency [5] | Potency [6] | Potency [7] | Potency [8] | Potency [9]
CCC(Cl)C(Cl)C(Cl)CC(Cl)C(Cl)C(C)Cl (stereo not given) | inactive | inactive | inactive | 24.3 µM (active) | inactive | inactive |  |  | 
CCCCCCCCCCCCCCCC(=O)OC[C@H](O)[C@H]1OC(=O)C(O)=C1O | inactive | inactive | inactive | inactive | inactive | inactive | inactive | inactive | 
CN(C/C=C/C#CC(C)(C)C)Cc1cccc2ccccc12 | inactive | inactive | inactive | inactive | inactive | inactive | inactive | inactive | 
CCCCCCCCCCCCc1ccc(O)cc1 | inactive |  | inactive | 2.73 µM (active) | inactive | inactive | inactive | inactive | 24.3 µM (active)
CCCCCCCCCOC(=O)c1ccc(O)cc1 | inactive |  |  | 4.27 µM (active) | inactive | inactive | inactive | inactive | 60.3 µM (active)
CC(C)C(C)(C)C(C)(C)C(C)(C)S | inactive | inactive |  |  | inactive | inactive | inactive | inactive | inactive
CCOc1nc2cccc(C(=O)OC(C)OC(=O)OC3CCCCC3)c2n1Cc1ccc(-c2ccccc2-c2nn[nH]n2)cc1 (stereo not given) | inactive |  |  | 13.7 µM (active) | inactive | inactive | inactive | inactive | 12.2 µM (active)
O=C(Nc1cccc([N+](=O)[O-])c1)c1cc2ccccc2cc1O | inactive |  |  | 0.154 µM (active) | inactive | inactive | inactive | inactive | 3.86 µM (active)
O=C(O)c1cc(O)c2c(c1)C(=O)c1cccc(O)c1C2=O | inactive |  | inactive | 2.51 µM (active) | inactive | inactive |  | inactive | inactive
C/C=C1/C(=O)C[C@H]2[C@@H]3CCC4=CC(=O)CC[C@]4(C)[C@H]3CC[C@]12C | inactive | inactive | inactive | inactive | inactive | inactive | inactive |  | 
CC1(C)CCC(C)(C)c2cc(C(=O)Nc3ccc(C(=O)O)cc3)ccc21 | inactive |  | inactive | 54.5 µM (active) | inactive | inactive |  |  | 61.1 µM (active)
OCCN1CCN(CC/C=C2/c3ccccc3Sc3ccc(C(F)(F)F)cc32)CC1 | inactive |  |  |  | inactive | inactive | inactive | inactive | 29.8 µM (active)
CSc1ccc(/C=C2/C(C)=C(CC(=O)O)c3cc(F)ccc32)cc1 | inactive |  | inactive |  | inactive | inactive |  | inactive | 26.6 µM (active)
O=c1cc(-c2ccc(O)cc2)oc2cc(O)cc(O)c12 | 5.52 µM (active) and 4.86 µM (active) |  | 4.92 µM (active) | 1.75 µM (active) and 1.37 µM (active) | inactive | inactive | inactive | inactive | inactive and 54.5 µM (active)
CCCCCCCCNC(C)C(O)c1ccc(SC(C)C)cc1 (stereo not given) | inactive | 10.6 µM (active) |  |  | inactive | inactive | inactive | inactive | 10.6 µM (active)
O=C1Cc2cc(CCN3CCN(c4nsc5ccccc45)CC3)c(Cl)cc2N1 | inactive |  | inactive | inactive | inactive | inactive | inactive | inactive | inactive and 23.7 µM (active)
NNc1nc(-c2ccccc2)cs1 | inactive | 4.99 µM (active) | inactive | 1.58 µM (active) | inactive | inactive | inactive | inactive | 
CC(C)(C)C(=O)OCOC(=O)C1N2C(=O)CC2S(=O)(=O)C1(C)C (stereo not given) | inactive | inactive |  |  | inactive | inactive | inactive | inactive | inactive

SMILES | Potency [1] | Potency [2] | Potency [3] | Potency [4] | Potency [5] | Potency [6] | Potency [7] | Potency [8] | Potency [9]
O=C1CCCCCN1SSN1CCCCCC1=O | inactive |  | inactive |  | inactive | inactive | inactive | inactive | inactive
NC(=NCCCCCCN=C(N)/N=C(\N)Nc1ccc(Cl)cc1)/N=C(\N)Nc1ccc(Cl)cc1 | inactive |  | inactive |  | inactive | inactive | inactive | inactive | 38.2 µM (active) [middle of 4 runs]
O=[N+]([O-])c1ccccc1Nc1ccccc1 | inactive |  | inactive |  | inactive | inactive | inactive | inactive | inactive
O=C(Oc1ccccc1)c1ccccc1C(=O)Oc1ccccc1 | inactive | inactive |  |  | inactive | inactive | inactive | inactive | inactive
Oc1ccc(C2(c3ccc(O)cc3)CC3CC2C2CCCC32)cc1 (stereo not given) | inactive |  | inactive | 33 µM (active) | inactive | inactive | inactive | inactive | 58.7 µM (active)
c1cc(C(c2ccc(OCC3CO3)cc2)c2ccc(OCC3CO3)cc2)ccc1OCC1CO1 (stereo not given) | inactive |  |  |  | inactive | inactive | inactive | inactive | inactive
CCCCCCCCCCCCCCCS(=O)(=O)Oc1ccccc1 | inactive | inactive |  |  | inactive | inactive | inactive | inactive | inactive
Fc1ccc(C(c2ccc(F)cc2)N2CCN(C/C=C/c3ccccc3)CC2)cc1 | inactive |  | inactive |  | inactive | inactive | inactive | inactive | 3.76 µM (active)
CCCCN1C(=O)[C@@H]([C@H](O)C2CCCCC2)NC(=O)C12CCN(Cc1ccc(Oc3ccc(C(=O)O)cc3)cc1)CC2 | inactive |  | inactive |  | inactive | inactive | inactive | inactive | inactive
CC(C)(C)c1ccc(C(=O)O)cc1 | inactive | inactive |  |  | inactive | inactive | inactive | inactive | inactive
Fc1ccc([C@@H]2CCNC[C@H]2COc2ccc3c(c2)OCO3)cc1 | inactive |  | inactive |  | inactive | inactive | inactive | inactive | 33.5 µM (active)
Clc1ccccc1C(c1ccccc1)(c1ccccc1)n1ccnc1 | inactive |  | inactive and 54.5 µM (active) | 10.1 µM (active) and 9.69 µM (active) | inactive | inactive | inactive | inactive | 19.3 µM (active)
CCCCCCCC/C=C/CCCCCCCC1=NCCN1CCO | inactive |  | 54.5 µM (active) | 54.5 µM (active) | inactive | inactive |  |  | 43.3 µM (active)
O=C(OC[C@H]1O[C@@H](OC(=O)c2cc(O)c(O)c(OC(=O)c3cc(O)c(O)c(O)c3)c2)[C@H](OC(=O)c2cc(O)c(O)c(OC(=O)c3cc(O)c(O)c(O)c3)c2)[C@@H](OC(=O)c2cc(O)c(O)c(OC(=O)c3cc(O)c(O)c(O)c3)c2)[C@@H]1OC(=O)c1cc(O)c(O)c(OC(=O)c2cc(O)c(O)c(O)c2)c1)c1cc(O)c(O)c(OC(=O)c2cc(O)c(O)c(O)c2)c1 | inactive |  | 10.6 µM (active) and inactive | 2.37 µM (active) | inactive | inactive |  | inactive | 5.96 µM (active) and inactive
Oc1ccc2cc(SSc3ccc4cc(O)ccc4c3)ccc2c1 | inactive |  | inactive | 38.6 µM (active) and 24.3 µM (active) | inactive | inactive | inactive | inactive | inactive
CN(C)C(=O)C1(N2CCCCC2)CCN(CC[C@@]2(c3ccc(Cl)c(Cl)c3)CN(C(=O)c3ccccc3)CCO2)CC1 | inactive | 64.1 µM (active) |  |  | inactive | inactive | inactive | inactive | 64.1 µM (active)
Cc1c(C)c2c(c(C)c1OC(=O)CCC(=O)O)CC[C@@](C)(CCC[C@H](C)CCC[C@H](C)CCCC(C)C)O2 | inactive |  | inactive |  | inactive | inactive | inactive | inactive | inactive
CCCN(CCC)c1c([N+](=O)[O-])cc(C(F)(F)F)c(N)c1[N+](=O)[O-] | inactive |  |  | 4.31 µM (active) | inactive | inactive | inactive | inactive | 30.5 µM (active)
